Many of the other results were omitted from the sample, so hits are more common in it than they were.
14-3-3g Raf = modulators of 14-3-3 gamma protein binding, primary screen, biochemical, fluorescence polarization; inhibition, % at 40 µM; hit rate 0.19% among 160,000; FP, 14-3-3gamma / TMR-pS259-Raf peptide binding; 14-3-3 protein gamma (Homo sapiens), P61981; in the data active = inhibition above about 30%
Target sequence (P61981 whole entry, looked up): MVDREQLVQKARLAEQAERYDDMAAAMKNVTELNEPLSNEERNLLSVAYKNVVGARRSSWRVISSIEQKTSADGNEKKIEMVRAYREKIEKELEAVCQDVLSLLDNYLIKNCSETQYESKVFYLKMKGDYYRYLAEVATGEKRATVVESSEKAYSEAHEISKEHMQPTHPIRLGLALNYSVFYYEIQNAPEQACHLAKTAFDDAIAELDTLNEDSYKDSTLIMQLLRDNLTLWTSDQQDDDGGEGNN
Of the large screens only hits and unclear results are named; the others gave an inactive call; ! = repeats disagree.

CCC1Sc2ccccc2N(CC(=O)NC2CCCCC2C)C1=O (centres undefined)	none
COC(=O)C1=C(C)NC(=O)NC1c1ccc(Br)cc1 (centres undefined)	none
c1ccc2c(c1)CCN(c1nc3cccnc3s1)C2	none
Ic1ccc2nc(-c3ccccc3)c(-c3ccccc3)nc2c1	none
CC(C)(C)C(=O)CN1CCN(CC(=O)Nc2ccc(Cl)cc2)CC1	none
Cc1ccc2cc3cc(C(=O)NC4CCN(Cc5ccccc5)CC4)oc3nc2c1	none
c1ccc2[nH]c(CSc3nc4ncccc4[nH]3)nc2c1	none
CCC(=O)OCCNc1ccc2noc3c2c1C(=O)c1ccccc1-3	14-3-3g Raf 140.7
CC(C)CN(CC(C)C)S(=O)(=O)N1CCC(C(=O)NC2CCCCC2C)CC1 (centres undefined)	none
CC(=O)Oc1c(-c2ccccc2)c2nc3ccccc3nc2c2ccccc12	14-3-3g Raf 33
NC(=O)CN1CCOCCOCCN(CC(N)=O)CCOCC1	none
COC(=O)c1ccc(C2C3=C(CCCC3=O)Nc3ccc4nc(C)ccc4c32)cc1 (centres undefined)	none
Cc1cccn2cc(-c3cccc(NC(=O)CC(C)C)c3)nc12	none
CC1=C(C(=O)Nc2ccc(F)cc2)C(c2ccc(O)cc2)NC(=O)N1 (centres undefined)	none
COc1ccc(OC)c(-n2cnc3cc(C(=O)NCc4ccco4)ccc32)c1	none
CCC(=O)N1CCc2cc(Br)cc(S(=O)(=O)CCC(=O)Nc3ccccc3Cl)c21	none
Brc1ccc(C=Nc2nc3c(s2)CCCC3)cc1	none
O=C(O)C1CCCCN1S(=O)(=O)c1ccc(Cl)cc1 (centres undefined)	none
Cc1nn(-c2ccccc2)c(OC(=O)c2ccccc2[N+](=O)[O-])c1Sc1ccccc1[N+](=O)[O-]	none
CCOC(=O)c1ccc(NC(=O)CN2CCCCC2)cc1	14-3-3g Raf 31
CCOC(=O)C1CCN(C(C(=O)NC2CCCCC2)c2cc3c(cc2[N+](=O)[O-])OCO3)CC1 (centres undefined)	none
COc1ccc(C(=O)Nc2cccnc2)cc1OC	14-3-3g Raf 46.9
COc1cccc2c1C(=O)c1c(O)c3c(c(O)c1C2=O)C[C@@](O)(C(C)=O)C[C@@H]3O[C@H]1C[C@H](N)[C@H](O)[C@H](C)O1	none
NC1=CC(=O)c2cccc3cccc1c23	14-3-3g Raf 80!
C=COCCN1CCOCC1	none
O=C(Nc1cccc(NC(=O)c2cccc(Br)c2)c1)c1ccc(F)cc1	none
O=C(O)c1cccnc1SC1CC(=O)N(c2ccc3c(c2)OCO3)C1=O (centres undefined)	none
CCOc1ncccc1C(=O)Nc1ccc(Oc2ccc(Cl)cc2)cc1	none
O=C(c1ccc2c(=O)n(Cc3ccccc3)c(SCc3cccc([N+](=O)[O-])c3)nc2c1)N1CCCC1	none
Cc1ccc(S(=O)(=O)N2CCCC2C(=O)O)cc1 (centres undefined)	14-3-3g Raf 53.0!
Cc1cccc(C)c1NC(=O)CSc1nnc(-c2ccncc2)n1-c1ccccc1	none
O=C(CCS(=O)(=O)c1cccs1)Nc1cccc2c1CCCC2	none
O=C(CN1CCN(Cc2ccccc2Cl)C1=O)NCc1cccnc1	none
COC(=O)c1nc2n(n1)C(c1cc(OC)c(OC)c(OC)c1)C=C(c1cccs1)N2 (centres undefined)	none
CC(=O)OCCNc1cc(N2CCN(C)CC2)c2noc3c2c1C(=O)c1ccccc1-3	none
COC(=O)CC1SC(=O)NC1=Nc1ccc(O)cc1 (centres undefined)	none
CC(=O)N1c2ccc(S(=O)(=O)CCC(=O)Nc3cc(C)ccc3C)cc2CC1C (centres undefined)	14-3-3g Raf 34
CC(=O)N1c2ccc(S(=O)(=O)CCC(=O)Nc3ccc(Br)cc3C)cc2CC1C (centres undefined)	none
CCOC(=O)C1=C(CSc2nc(-c3ccncc3)ccc2C#N)OC(N)=C(C#N)C1c1cccnc1 (centres undefined)	none
CC1CCN(S(=O)(=O)c2ccc3nc(-c4ccncc4)cc(C(=O)NCc4ccc5c(c4)OCO5)c3c2)CC1	none
CCOc1ccc(NC(=O)C2c3cc(OC)c(OC)cc3C(=O)N(C)C2c2ccc(OC)cc2)cc1 (centres undefined)	none
O=C1C(=O)N(CCN2C(=O)c3ccccc3C2=O)c2ccccc21	none
Cc1c(C(=O)N(C)C2CCCCC2)sc2ncn(CC(=O)N3CCCCC3)c(=O)c12	none
CNc1ccc2nc3ccccc3[n+](CCO)c2c1	14-3-3g Raf 67
CC(C)SC1CC(=O)N(c2ccc([N+](=O)[O-])cc2)C1=O (centres undefined)	none
OCCN1CCN(CC#CCn2c3ccccc3c3ccccc32)CC1	none
COC(=O)c1cn(C)c2ccc(S(=O)(=O)N3CCCCCC3)cc2c1=O	none
Cc1ccc2c(c1)N(C(C)C(=O)NC1CCCCC1)C(=O)CO2 (centres undefined)	none
Cc1nc(-c2ccc(NC(=O)c3ccccc3[N+](=O)[O-])cc2)cs1	none
c1coc(-c2cc(C3CCNCC3)[nH]n2)c1	14-3-3g Raf 42.2
O=c1c(-c2ccc3c(c2)OCCO3)coc2c(CN3CCOCC3)c(O)ccc12	none
CCOC(=O)C1=C(N)Oc2cc(O)ccc2C1c1cccnc1 (centres undefined)	none
COc1ccccc1C(=O)N1CCN=C1SCc1ccccc1	none
CC(=O)Oc1ccccc1N1C(=O)c2ccccc2C1=O	none
Cc1c(C(=O)NCc2ccco2)oc2ccc(S(=O)(=O)N3CCOCC3)cc12	none
COc1cccc(Oc2coc3c(CN4CCOCC4)c(O)ccc3c2=O)c1	none
COc1ccc(-c2cc(C(=O)Nc3ccc(OC(F)(F)F)cc3)no2)cc1OC	none
COc1ccc2cc3cc(C(=O)NC(C)CCc4ccccc4)oc3nc2c1 (centres undefined)	14-3-3g Raf 145
C=CCn1c(=N)c(C(=O)OC)cc2c(=O)n3ccccc3nc21	none
CC(C)(C)c1ccc(-c2nc3ccc(N=Cc4cc([N+](=O)[O-])ccc4O)cc3o2)cc1	none
O=C(CN1CCN(Cc2ccccc2Cl)C1=O)NCc1ccccn1	14-3-3g Raf 71
Fc1ccc(C2=CC(c3cccc(Br)c3)n3c(nc4ccccc43)N2)cc1 (centres undefined)	none
O=C(NCc1ccccn1)c1ccc(CS(=O)(=O)Cc2ccc(Cl)cc2)o1	none
Cc1c(Cl)c(C)c([N+](=O)[O-])c(O)c1C=Nc1ccc(Br)cc1	none
COc1ccccc1-c1coc2c(CN3CCOCC3)c(O)ccc2c1=O	14-3-3g Raf 30
NC(=O)c1ccc(N2CCCCC2)c(N2C(=O)C3C4C=CC(C4)C3C2=O)c1 (centres undefined)	none
O=S(=O)(NCCc1ccc(Cl)cc1)c1ccc2nc(-c3ccccc3)[nH]c2c1	none
O=C(O)C1Cc2c([nH]c3ccccc23)CN1 (centres undefined)	none
CCCS(=O)(=O)N1N=C(c2ccc(NS(C)(=O)=O)cc2)CC1c1ccccc1F (centres undefined)	14-3-3g Raf 71
CCOC(=O)C1=C(N)OC2=C(C(=O)CCC2)C1c1ccc([N+](=O)[O-])cc1 (centres undefined)	none
COc1ccc(N(CCCN2C(=O)c3cccc4cccc(c34)C2=O)C(=O)Cc2ccccc2)cc1	none
O=C(Nc1cccc(Cl)c1)C1C2C=CC3(O2)C1C(=O)N(CCC1=CCCCC1)C3C(=O)NC1CCCCC1 (centres undefined)	none
COc1ccc(C=Nc2ccco2)cc1	14-3-3g Raf 31.9
O=C(O)C1C2C=CC3(O2)C1C(=O)N(Cc1ccccc1)C3Cc1ccccc1 (centres undefined)	none
Cc1c(C(=O)N2CC(C)CC(C)C2)sc2ncnc(N(C)c3ccccc3)c12 (centres undefined)	none
CCCOC(=O)C1=C(C)N(C)C(=O)NC1c1ccccc1[N+](=O)[O-] (centres undefined)	none
